Data reported in ChEMBL document CHEMBL3988442, “University of Dundee, Small-Polar-MMV Screening Library” (2021).
Out of some 48,000 compounds screened, about 13,000 (27%) showed an effect of 50% or more. The list shows a part of the results.

The molecules below were run on Wolbachia pipientis (assay: Anti-Wolbachia Cell-Based Screen). Settings: 5 µM.
Type: functional
Set-up: scale not given: in the data most compounds retested in dose-response had high values
In the case of `O=C(NC[C@H]1OC[C@@H](NC2CCC2)[C@@H]1O)Nc1ccccc1`, the “Percent Effect” value is reported as 27.93%. For `OCC(O)CSCc1cn(-c2ccc(Cl)cc2)nn1` (centres undefined), the “Percent Effect” value was -1.714%. `Cc1cnc(CNC(=O)N(Cc2ccccc2)CC(C)(C)O)s1` was tested, and the “Percent Effect” value was -9.272%. With `Cc1cccc(NC(=O)c2ccc(-n3cncn3)nn2)n1` the “Percent Effect” value was -9.734%. With `CC(=O)N1CCN(c2ccc(Cl)nn2)C(=O)C1` the “Percent Effect” value was 106.1%. For `Cc1noc(C)c1C(C)NC(=O)N1CCCN(C(=O)c2ccsc2)CC1` (centres undefined), the “Percent Effect” value was 6.672%. In the case of `O=C(O)C(F)(F)F.O=C(c1cccc(F)c1)N1CCC2(CC1)CC(N1CCOCC1)C2`, the “Percent Effect” value is reported as 110.5%. For `CC(CN1CCCC1)C(=O)NCC1CCN(c2cnn(C)c(=O)c2)CC1` (centres undefined), the “Percent Effect” value was -3.002%. In the case of `O=C(NCCNc1cc(-n2cccc2)ncn1)c1cccs1`, the “Percent Effect” value is reported as 19.24%. With `CCCS(=O)(=O)N1CC(=O)N(Cc2cccc(OC)c2OC)CC(O)C1` (centres undefined) the “Percent Effect” value was 125.8%. For `Cn1nc2c(cc1=O)CN(Cc1nnc(-c3ccc(F)cc3)o1)CC2`, the “Percent Effect” value was -3.918%. For `COC(=O)CNC(=O)C1(N(C)Cc2ccccc2)Cc2ccccc2C1`, the “Percent Effect” value was -5.057%. For `Cc1ncccc1NC(=O)c1nc2c(n1C)CCN(C(=O)C1CC1)C2`, the “Percent Effect” value was 102%. In the case of `O=C(O)C(F)(F)F.c1ccc(N2CCC3(CCCN(c4ncccn4)C3)C2)nc1` (centres undefined), the “Percent Effect” value is reported as 93.44%. In the case of `CCn1cc(CN2CCN(Cc3cc(C)cc(C)c3)C(=O)C2)cc1C#N`, the “Percent Effect” value is reported as -8.463%. With `CCc1ccc2nc(C)cc(C(=O)NC3CCC(=O)N(C)C3)c2c1` (centres undefined) the “Percent Effect” value was -60.56%. With `CC(C)CN1CCN(C(=O)c2cccnc2-n2cncn2)CC1` the “Percent Effect” value was -9.606%. With `CS(=O)(=O)c1ccc(-c2c[nH]c([C@@H]3COCCN3)n2)cc1` the “Percent Effect” value was 22.57%. With `COc1cc2cc(C(=O)NC(C)C(=O)O)n(C)c2c(OC)c1OC` (centres undefined) the “Percent Effect” value was 0.3251%. For `O=C(c1ccc(N2CCCC2)nn1)N1CCCC(n2cccn2)C1` (centres undefined), the “Percent Effect” value was 6.785%. For `N#Cc1cccc(C(=O)N2CC(c3nc(-c4cccnc4)no3)C2)c1`, the “Percent Effect” value was 18.62%. For `O=C1CCC2(CCCN(c3ncc(F)cn3)CC2)N1CC1CC1` (centres undefined), the “Percent Effect” value was -5.991%. `COc1ccc(CCNC(=O)C2CCC(Cn3cnnn3)CC2)cc1` (centres undefined) was tested, and the “Percent Effect” value was -2.407%. In the case of `COCc1nc(CNC2CSCCSC2)no1`, the “Percent Effect” value is reported as 8.788%. For `CCCSc1ncc(C2CC(=O)NCc3nc4ccccn4c32)cn1` (centres undefined), the “Percent Effect” value was 2.221%. `CN(C)c1cc(CNC(=O)c2cc(Cl)ccn2)ccn1` was tested, and the “Percent Effect” value was 157.2%. `COc1ncccc1CNC(=O)Nc1ccc(N(C)C)nc1` was tested, and the “Percent Effect” value was 102.4%. In the case of `CCOCCN1CCN(Cc2nc(C3CC3)no2)CC1CC` (centres undefined), the “Percent Effect” value is reported as -17.64%. With `CC(C)c1cc(CN2CCC(N)CC2)on1` the “Percent Effect” value was 102.3%. For `CS(=O)(=O)N1CCCCC12CCN(c1nncs1)CC2`, the “Percent Effect” value was -20.36%. In the case of `CN1CCCN(C(=O)c2cnsn2)c2cc(Cl)ccc21`, the “Percent Effect” value is reported as 103.8%. For `Cc1nc(-c2ccc(Cl)s2)sc1C(=O)N(C)CC(N)=O`, the “Percent Effect” value was 2.802%. `O=c1cc(Cn2ccnc2)nc2n1CCCN(S(=O)(=O)C1CC1)C2` was tested, and the “Percent Effect” value was 102.1%. `CC(=O)N1CCC(NC(C)c2cnn(-c3ccc(F)cc3F)c2C)CC1` (centres undefined) was tested, and the “Percent Effect” value was -2.797%. For `O=S(=O)(Cc1nc(C2CC2)no1)c1cc(F)ccc1F`, the “Percent Effect” value was -10.78%. `CCc1ncc(C(=O)N2CCCCC2Cn2cccn2)s1` (centres undefined) was tested, and the “Percent Effect” value was -1.613%. With `CCc1n[nH]c(SCC(=O)N2CCc3[nH]nc(C4CCC4)c3C2)n1` the “Percent Effect” value was -5.998%. For `O=C(O)C(F)(F)F.c1coc(CN2CCC3(CCOCC3COCC3CC3)CC2)c1` (centres undefined), the “Percent Effect” value was -46.4%. With `CC(C)NCc1cccnc1N1CCN(c2ccccn2)CC1` the “Percent Effect” value was -3.713%. With `c1ccc(-c2cnc(CN3CCn4c(nnc4C4CC4)C3)o2)cc1` the “Percent Effect” value was -9.736%. For `O=c1[nH]nc(CNc2cncc(Br)c2)[nH]1`, the “Percent Effect” value was -1.101%. `CCN1C(=O)C(c2ccccc2)CC12CCN(CCO)CC2.O=C(O)C(F)(F)F` (centres undefined) was tested, and the “Percent Effect” value was -6.556%. In the case of `Cl.O=C(C1CCC1)N1C[C@@H](c2ccsc2)[C@@H]2CN(C3CCCC3)CC[C@@H]21`, the “Percent Effect” value is reported as 127.5%. With `O=C(NCc1ccccn1)NC1CCCN(c2ncccn2)C1` (centres undefined) the “Percent Effect” value was 20.37%. `Cc1ccc(N2CCCC3(CCN(C(=O)NC4CCCC4)C3)C2)nn1` (centres undefined) was tested, and the “Percent Effect” value was 1.477%. In the case of `Cc1ccc(C)c(-n2ncc(NC(=O)NC3(C)CCOC3)c2C)c1` (centres undefined), the “Percent Effect” value is reported as 6.274%. With `COc1ccc(S(=O)(=O)NCC(O)c2sccc2C)cc1C` (centres undefined) the “Percent Effect” value was 4.303%. With `CC(=O)N1CCC(Oc2ccc(C#N)cn2)CC1` the “Percent Effect” value was -7.335%. For `CCN1CCCC1(C)c1nc(C)cc(N)n1` (centres undefined), the “Percent Effect” value was 113.3%. For `CCN(CC)CCn1cnc(-c2ccccc2)c1-c1cnc(C)s1`, the “Percent Effect” value was -4.484%. In the case of `CN(C)S(=O)(=O)N1C[C@@H]2CC[C@H](C1)N(Cc1ccc(F)c(F)c1)C2`, the “Percent Effect” value is reported as -2.464%. For `O=c1n(Cc2cccc(C(F)(F)F)c2)nc2ncccn12`, the “Percent Effect” value was 134.4%. For `CCC(NC(=O)c1ccc(COC)o1)c1nc(C(F)(F)F)cs1` (centres undefined), the “Percent Effect” value was -11.95%. With `CC(=O)N1CCC(C)(c2cc(C(=O)NCC(C)(C)C)nc(C)n2)CC1` the “Percent Effect” value was 109.7%. In the case of `N#Cc1ccc(CNC(=O)C2=NN(c3ccccc3)C(=O)CN2)cc1`, the “Percent Effect” value is reported as -19.54%. In the case of `CC(C)C(C)N(C)Cc1nnc(-c2ccco2)o1` (centres undefined), the “Percent Effect” value is reported as -1.497%. With `CN(CCc1ccccc1)Cc1cc(C(=O)N2CCSCC2)no1` the “Percent Effect” value was -17.09%. For `Cc1cccc(C(C)NCC2CCS(=O)(=O)CC2)c1` (centres undefined), the “Percent Effect” value was -4.903%. For `Cc1nc(C2CCCN2CCc2ccccn2)no1` (centres undefined), the “Percent Effect” value was 0.4664%. With `Nc1nccnc1CC1CCCN(Cc2c[nH]c3ccccc23)C1` (centres undefined) the “Percent Effect” value was 102%. In the case of `O=C(COc1cccc(F)c1)N1C[C@H](CO)C[C@H](CN2CCCC2)C1`, the “Percent Effect” value is reported as -0.9347%. With `COc1cc(CC(=O)Nc2cccc(C(=O)N(C)C)n2)ccc1C` the “Percent Effect” value was -9.433%. `CC(c1ccon1)N(C)C(=O)C1CCN(C2CCCCC2)CC1` (centres undefined) was tested, and the “Percent Effect” value was -1.584%. In the case of `Cl.c1nc(CCC2CCCN2)cc(N2CCCOCC2)n1` (centres undefined), the “Percent Effect” value is reported as -10.48%. With `CN(C)CCN1CCO[C@H]2CN(Cc3cnn(C)c3)C[C@H]21.O=C(O)C(F)(F)F.O=C(O)C(F)(F)F.O=C(O)C(F)(F)F` the “Percent Effect” value was 2.67%. `CCCS(=O)(=O)N1CCC2(CC1)CN(c1ccccn1)CCO2.O=C(O)C(F)(F)F` was tested, and the “Percent Effect” value was 3.761%. With `CCc1ncc(C(=O)NCCN2CCNC2=O)cn1` the “Percent Effect” value was 99.04%. In the case of `Cc1c[nH]nc1C1CCN(C(=O)C2CCOCC2)C1` (centres undefined), the “Percent Effect” value is reported as 146.2%. With `CCc1noc(C(C)SCCS(C)(=O)=O)n1` (centres undefined) the “Percent Effect” value was 3.138%. In the case of `CSc1nnc(CNC(=O)Nc2ccccc2Br)n1C`, the “Percent Effect” value is reported as 152.8%. With `c1csc(-c2nnc(CSCCN3CCOCC3)o2)c1` the “Percent Effect” value was 0.2217%. For `Cc1csc(CNc2ccc(-c3nc(C4CC4)no3)cn2)n1`, the “Percent Effect” value was 8.683%. In the case of `Cc1noc(-c2ccc(N(C)Cc3cccnc3)nc2)n1`, the “Percent Effect” value is reported as -25.91%. In the case of `Cc1ccc(-c2nc(CN3CCCC(Cn4cncn4)C3)co2)cc1` (centres undefined), the “Percent Effect” value is reported as 142.7%. For `Cc1ccc(Cl)cc1NC(=O)C1CC(=O)N(Cc2ccccn2)C1` (centres undefined), the “Percent Effect” value was -6.487%. `Cc1nc(C)n(CC2CCCN2CCCOc2ccc(F)cc2)n1` (centres undefined) was tested, and the “Percent Effect” value was 2.053%. In the case of `Cc1nnc2n1CCN(CC(O)CN1CCC(C)CC1)C2` (centres undefined), the “Percent Effect” value is reported as -0.2217%. `CC(C)OCCC(=O)NCCC(=O)N1CCN(c2ccccn2)CC1` was tested, and the “Percent Effect” value was 105.6%. With `c1csc(CN2CCCN(c3ccc(Cn4ccnc4)cn3)CC2)c1` the “Percent Effect” value was 106.4%. In the case of `O=C(c1ccc[nH]1)N1CCCC2(CCN(c3ccsc3)C2=O)C1` (centres undefined), the “Percent Effect” value is reported as -3.1%. For `CCn1cnnc1CNC(=O)N1CCN(c2ccc(OC)cc2)CC1`, the “Percent Effect” value was 88.94%. In the case of `CN1CC(c2ccccc2)C2(CCN(C(=O)c3cccn3C)CC2)C1=O` (centres undefined), the “Percent Effect” value is reported as -2.229%. `CCc1n[nH]c(C(=O)NCCn2ccc(C)n2)c1C` was tested, and the “Percent Effect” value was 161.5%. For `CC1CCCN(c2ccccc2OCC(=O)NC2CCOCC2)C1` (centres undefined), the “Percent Effect” value was 10.97%. In the case of `CCOc1ccc(SCCNS(=O)(=O)CC)cc1`, the “Percent Effect” value is reported as 37.47%. In the case of `O=C(c1cc2ccccc2s1)N1CCC(C(=O)O)(n2cccn2)CC1`, the “Percent Effect” value is reported as -13.71%. For `CC(NC(=O)Nc1nccs1)c1ccncc1` (centres undefined), the “Percent Effect” value was -0.7222%. For `CC(=O)N1CC[C@H]2NC(=O)N(Cc3ccccc3)C(=O)[C@H]21`, the “Percent Effect” value was 6.922%. In the case of `COCC1N(C(=O)c2ccc3c(c2)OCCCO3)[C@H]2CC[C@]1(O)CC2` (some centres undefined), the “Percent Effect” value is reported as 106.3%. With `CC(C)(C)C(=O)NCCC(=O)N1CCC(Nc2cccnn2)CC1` the “Percent Effect” value was 101.9%. `O=C(c1ccc(O)cn1)N1CCOC(Cc2cccc(C(F)(F)F)c2)C1` (centres undefined) was tested, and the “Percent Effect” value was 9.036%. `Cc1ccc(CN2C[C@@H]3COC[C@@H](NS(C)(=O)=O)[C@@H]3C2)o1.O=C(O)C(F)(F)F` was tested, and the “Percent Effect” value was -14.86%. For `Cn1cc(C2CC(=O)NC23CCN(C(=O)Cc2ccccn2)CC3)cn1.O=C(O)C(F)(F)F` (centres undefined), the “Percent Effect” value was 105.4%. With `CC(=O)N1CCN([C@@H]2CN(C(=O)c3ccccc3)C[C@H]2O)CC1` the “Percent Effect” value was 163.7%. `CCc1nc(C2CCCN2CC(=O)Nc2cc(C)no2)no1` (centres undefined) was tested, and the “Percent Effect” value was 85.76%. In the case of `C=C(C)CN1CCC(n2cc(C3CCCC3)nn2)CC1`, the “Percent Effect” value is reported as 14.96%. `N#CCCCS(=O)(=O)N1CCCC1CC(=O)c1cccs1` (centres undefined) was tested, and the “Percent Effect” value was -18.29%. In the case of `O=S(=O)(NC(CO)Cc1c[nH]c2ccccc12)c1cncc(F)c1` (centres undefined), the “Percent Effect” value is reported as 0.282%. `CN1C[C@@H](C(=O)NC2CCCC2)[C@@]2(COc3ccc(F)cc3C2=O)C1` was tested, and the “Percent Effect” value was 83.49%.
